Test results as given in PubChem BioAssay AID1985 (Southern Research Specialized Biocontainment Screening …, 2009).
About 1,000 (43%) of roughly 2,300 compounds were called active. How the calls were made is not given here. The set was probably picked from earlier hits. The list shows a part of the results. Measured potencies and affinities stand elsewhere.

experiment: PhoP regulon inhibitor project modified counter assay, GFP fluorescence readout, dose response (AID 1985); conditions: S. Typhi, 4 h; series mostly up to 150 µM

Structure (SMILES)	outcome
COC(=O)c1ccc(CSc2nc3ccccc3c(=O)n2-c2ccc(OC)c(OC)c2)o1	inactive
Cc1c(/C=N/NC(=O)c2ccc3c(c2)OCO3)cnn1C	inactive
COc1ccc(C(=O)O/N=C2\C(=O)N(C)c3ccccc32)cc1	inactive
O=C(Nc1ccc(N2CCOCC2)cc1)C1CCN(S(=O)(=O)c2ccccc2F)CC1	inactive
CCc1cccc2c(C=C(C#N)C#N)cn(CC(=O)N3CCCCCC3)c12	inactive
CC(=O)NCc1ccc(C(=O)CCl)cc1	inactive
CCOC(=O)c1ccc(S(=O)(=O)N2CCN(CCC#N)CC2)cc1	inactive
CN(C)[C@@H]1C(=O)C(C(N)=O)=C(O)[C@@]2(O)C(=O)C3=C(O)c4c(O)cccc4[C@@](C)(O)C3[C@H](O)C12 (stereo not given in full)	inactive
O=C1c2c(O)ccc(O)c2C(=O)c2c(NCCNCCO)ccc(NCCNCCO)c21	inactive
C[C@@H](NC(=O)/C(C#N)=C/c1ccc(O)c(O)c1)c1ccccc1	inactive
Cc1nc2cc(C(=O)N3CCC4(CC3)OCCO4)ccc2n1-c1cccc(F)c1	inactive
COC(=O)C1=C(C)N(CC2CC2)C(=O)N[C@H]1c1ccc(Br)cc1	inactive
COC(=O)C1=C(C)N(Cc2ccco2)C(=O)N[C@H]1c1ccc(Br)cc1	inactive
COc1ccc2c(C(=O)CN(C)C3CCCCC3)c[nH]c2c1	inactive
COc1ccc(CC(=O)N(Cc2cc3cc(OC)ccc3[nH]c2=O)C(C)C)cc1	inactive
COC(=O)NNS(=O)(=O)c1ccc(C)cc1	inactive
N#CCC(=O)N/N=C/c1ccccc1Cl	inactive
Cc1cc([N+](=O)[O-])nn1CC(=O)Nc1cccc2nonc12	inactive
Cc1[nH]nc2c1C1(CCC3(CC1)OCCO3)C(C#N)=C(N)O2	inactive
NC(=O)COc1c(-c2ccco2)oc2ccccc2c1=O	inactive
O=C(NNC(=O)c1cccs1)c1ccc2ccccc2c1	inactive
CCOC(=O)c1cccc(NC(=O)c2cccs2)c1	inactive
COC(=O)c1ccc(NC(=S)NNC(=O)c2ccccc2)cc1	inactive
COc1ccc(-c2nc3ccc(C(=O)NCC(OC)OC)cc3nc2-c2ccc(OC)cc2)cc1	inactive

Structure (SMILES)	outcome
COc1ccc(-c2noc(CCC(=O)Nc3cccc(C)c3)n2)cc1	inactive
CCCOc1ccc(C2C(C(=O)c3ccc(C)o3)=C(O)C(=O)N2CCCn2ccnc2)cc1 (stereo not given)	inactive
Clc1ccc(-c2cc(C3CCNCC3)[nH]n2)c(Cl)c1	inactive
C=CCn1c(C)c(C(C)=O)c(SC)nc1=S	inactive
COc1ccc(CNC(=O)C(c2cccs2)N(C(=O)c2csnn2)C2CC2)cc1 (stereo not given)	inactive
COCCN1C(=O)C(=O)/C(=C(/O)c2cccc(OC)c2)C1c1ccncc1 (stereo not given)	inactive
CCC1(CC)C(=O)NC(=O)NC1=Nc1cccc(OC)c1	inactive
CCC(=O)c1ccc(OCC(O)CNCCc2ccc(Cl)cc2)cc1 (stereo not given)	inactive
Cn1c(=O)cc(SCC(=O)N2CCN(C3CCCCC3)CC2)c2ccccc21	inactive
Cn1c(C(O)c2ccccc2F)nc(Cl)c1Cl (stereo not given)	inactive
CSc1ccccc1NC(=O)CN1CCCCC1C (stereo not given)	inactive
CNS(=O)(=O)c1cccc(C(=O)OCc2cc(=O)oc3c(C)c(O)ccc23)c1	inactive
O=C(N/N=C/c1ccc(F)c(F)c1)c1cc2c(s1)-c1ccccc1CC2	inactive
CC(C)(C)Nc1nc(-c2ccccn2)nc2ccccc12	inactive
CC(C)(C)NC(=O)/C=C/c1ccc(C(F)(F)F)cc1	inactive
COCCN1CC(=O)N2C(c3cccc(OC)c3)c3[nH]c4ccccc4c3C[C@H]2C1=O (stereo not given in full)	inactive
Cc1ccc2c(c1)C1CN(C)CCC1N2C(=O)COc1ccccc1F (stereo not given)	inactive
c1ccc(CN2CCC(Nc3nc(-c4cccs4)nc4ccccc34)CC2)cc1	inactive
CCOC(=O)c1cc(-c2ccc(F)cc2)n(CCC(=O)NC2CCN(Cc3ccccc3)CC2)c1C	inactive
c1ccc(CN2CCC(Nc3nc(-c4ccccc4)nc4ccccc34)CC2)cc1	inactive
c1ccc(CN2CCC(N3CCN(Cc4ccc5c(c4)OCO5)CC3)CC2)cc1	inactive
Cc1cc2ccccc2c(=O)n1CC(=O)NCCC1=CCCCC1	inactive
Cc1ccccc1C(=O)c1cccn1CC(=O)NCCC1=CCCCC1	inactive
Clc1ccc(OCc2nc(-c3ccc(Br)o3)no2)cc1	inactive

Structure (SMILES)	outcome
CN1CCN(c2ccccc2NC(=O)c2cc3c(s2)-c2ccccc2OC3)CC1	inactive
NCC/C=C1/c2ccccc2CSc2ccccc21	inactive
c1ccc2c(Nc3nnc(-c4ccncc4)s3)cccc2c1	inactive
O=C(Nc1ccc(N2CCOCC2)cc1)c1ccc(S(=O)(=O)NCc2ccco2)cc1	inactive
CCc1cccc(NC(=O)CSC2=NS(=O)(=O)c3ccccc32)c1	inactive
O=C(CNC(=O)Cn1ccc2ccccc2c1=O)NCCCN1CCCCCC1	inactive
O=C1CCCN1CCC1CCN(C2CC(=O)N(c3ccc(Cl)cc3)C2=O)CC1 (stereo not given)	inactive
CC(NCC(O)COCCC12CC3CC(CC(C3)C1)C2)c1ccccc1 (stereo not given)	inactive
CS(=O)(=O)c1cnc2c(-c3ccsc3)cnn2c1N	inactive
O=C(CCSCc1ccccc1F)NCc1cccs1	inactive
CC(OC(=O)Cc1coc2cc3c(cc12)CCC3)C(=O)NCc1ccc2c(c1)OCO2 (stereo not given)	inactive
COc1cc2[nH]c(=S)n(CC3CCCO3)c(=O)c2cc1OC (stereo not given)	inactive
Cc1ccc(NC2OC(CO)C(O)C(O)C2O)cc1 (stereo not given)	inactive
Cc1cn([C@H]2C[C@H](N=[N+]=[N-])[C@@H](CO)O2)c(=O)[nH]c1=O	inactive
O=C(COC(=O)CNC(=O)c1ccccc1)Nc1ccc(F)c([N+](=O)[O-])c1	inactive
Cc1[nH]nc2c1C(c1ccc(-c3ccccc3C#N)o1)C(C#N)=C(N)O2 (stereo not given)	inactive
O=C(NCc1cccs1)C(=O)NCC(c1ccco1)N1CCN(c2ccc(F)cc2)CC1 (stereo not given)	inactive
CCCN(CCC)CC(=O)Nc1cccc2c1OCO2	inactive
O=C(NC(=S)Nc1c(F)cc(F)cc1Br)c1ccc2c(c1)OCCO2	inactive
CC(=O)c1cccc(NC(=S)NNC(=O)c2ccco2)c1	inactive
O=C(/C=C/c1ccco1)NC(=S)Nc1cccc(-c2nc3ccccc3o2)c1	inactive
O=C(/C=C/c1ccccc1)NNC(=O)c1ccco1	inactive
